Experimental findings from PubChem BioAssay AID686996 (Broad Institute, 2013) are described below.

SMILES strings stand for the structures. Where “and” joins values, the source holds several entries; their conditions need not be identical. Identical values can stand only once. Screen size: about 350,000 compounds; about 1,900 (0.54%) were called active. For the sample, actives were picked, then their nearest neighbours and some compounds at random. Values without a mark were called inactive.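 How the source made its calls: active means mean inhibition across replicates at least about 35%, with every replicate also reaching that limit (limit read from the data); inconclusive means only one of the two criteria met; inactive means neither criterion met.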

The target in the experiment is Caspase-6 (Homo sapiens) (UniProt P55212). Description: inhibition of CASP6 peptide cleavage – biochemical, VEID-R110 fluorescence, single point, set 2, primary screen (AID 686996).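 Further: 0% = median of neutral control wells and 100% = no fluorescence left.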 To be noted: purified caspase-6, Z-VEID-R110 cleavage fluorescence; at 12.5 µM; hits give high values.
Sequence of Caspase-6 (Homo sapiens) (P55212 24-179 limits assumed): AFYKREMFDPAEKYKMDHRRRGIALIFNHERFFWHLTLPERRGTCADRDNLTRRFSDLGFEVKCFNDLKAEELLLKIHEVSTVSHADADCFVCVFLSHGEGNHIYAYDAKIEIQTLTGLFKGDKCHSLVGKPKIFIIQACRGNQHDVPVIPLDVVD
Sequence of Caspase-6 (Homo sapiens) (P55212 194-293 limits assumed): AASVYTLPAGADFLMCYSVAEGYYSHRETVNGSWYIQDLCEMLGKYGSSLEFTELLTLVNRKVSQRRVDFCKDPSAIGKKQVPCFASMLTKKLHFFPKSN
A word on the inhibition: it is the drop in the measured response relative to a control, in per cent. Turning to `COc1cccc(N2C(=O)NC(=O)/C(=C\c3ccc([N+](=O)[O-])s3)C2=O)c1`, the inhibition was 46% (active). On to `COc1ccc(N2C(=O)/C(=C/c3ccco3)C(=O)NC2=S)cc1`, for which the inhibition was -1.07%. Consider `O=C1NC(=O)N(Cc2ccco2)C(=O)/C1=C\c1ccc(-c2ccc(F)cc2)o1`, for which the inhibition is 73.9% (active). As for `O=C(Cc1ccccn1)N1CCCCN2[C@@H](CO)[C@@H](c3ccc(C#Cc4ccccc4)cc3)[C@@H]2C1`, the figure is -4%; as for `COC(=O)[C@H]1[C@H](CO)[C@H]2Cn3c(cccc3=O)[C@H]2N1CC1CC1`, 1.75%. As for `CCOC(=O)[C@]12Cc3ccccc3[C@H]1N(C1CCCCC1)C(=O)c1cc(OC)ccc12`, the figure is 1.66%. To `COC1C(O)C(C)OC(OC2CCC3(C=O)C(CCC4C3CCC3(C)C(C5=CC(=O)OC5)CCC43O)C2)C1O` (stereo not given) belongs 0.09%; to `CCOC(=O)[C@@H]1[C@@H]2NC(=O)N[C@@]1(C)Oc1ccccc12`, 1.71% and -2.72%.

With `CC(C)CN1Cc2cc(N3CCCCC3)ccc2-n2nncc2C1`, the inhibition was -0.486%. To `COC(=O)C1=C(c2ccc(C(C)=O)cc2)C[C@@H]2CC[C@H]1N2C(=O)NCCNC(C)=O` belongs 35.3% (active).

For `O=C1NCN(c2ccccc2)C12CCN(C(c1cccs1)c1nnnn1C1CCCCC1)CC2` (stereo not given), the inhibition is 0.584%.

Turning to `CCOC(=O)c1cccc(C2=C(CNC(=O)c3ccncc3)[C@H]3CC[C@@H](C2)N3Cc2ccccc2)c1`, the inhibition was 0.927%. To `Brc1ccc2c(c1)CNCc1cnnn1-2` belongs -1.24%. To `O=C1NC(=O)N(CCc2ccc(F)cc2)C(=O)/C1=C/C=C/c1ccccc1` belongs -1.88%; to `COc1cccc(N2C(=O)NC(=O)/C(=C\c3cn(C)c4ccccc34)C2=O)c1`, 4.46%; to `COC(=O)C1=C(c2ccccc2)C[C@@H]2CC[C@H]1N2C(=O)NCc1ccco1`, 2.09%. Take `Cc1ccc(-n2c(C)cc(/C=C3\C(=O)NC(=O)N(C)C3=O)c2C)cc1C`: the inhibition is 12.1%. To `Cc1ccccc1N1C(=O)NC(=O)/C(=C\c2cc(C)n(C)c2C)C1=O` belongs 3.93%; to `Cc1c(C(=O)O)cccc1-n1c(C)cc(/C=C2\C(=O)NC(=O)N(c3ccc4c(c3)OCO4)C2=O)c1C`, 26.5%.

Take `COc1ccc(CN2C(=O)NC(=O)/C(=C\c3ccc(OC)c(OC)c3OC)C2=O)cc1`: the inhibition was 4.46%. As for `O=C1NC(=O)N(c2ccccc2)C(=O)/C1=C/c1ccc([N+](=O)[O-])s1`, the figure is 49.9% (active). To `Cc1cc(/C=C2/C(=O)NC(=O)N(Cc3ccco3)C2=O)c(C)n1-c1ccc(C(=O)O)cc1` belongs 50.7% (active).

On to `COC(=O)[C@@H]1[C@@H](CO)[C@@H]2Cn3c(ccc(-c4cccc(C(=O)N(C)C)c4)c3=O)[C@H]1N2C(=O)NC(C)C`, for which the inhibition is 0.335%. To `O=C(Cc1ccccn1)N1CCCCN2[C@H](C1)[C@H](c1ccc(-c3ccccc3F)cc1)[C@@H]2CO` belongs 1.27%; to `COc1cc(OC)cc(C(=O)NCCN2CCC3(CC2)C(=O)NCN3c2ccccc2)c1`, -14.3%; to `c1cc2c(c(NC3=NCCCS3)c1)CCCC2`, -1.96%. As for `COC(=O)[C@H]1[C@H](CO)[C@H]2Cn3c(ccc(C4=CCCC4)c3=O)[C@@H]1N2C(=O)CC1CC1`, the figure is 2.1%; as for `O=C1NC(=O)N(Cc2ccco2)C(=O)/C1=C\c1cccn1CCOc1ccccc1`, 61.1% (active).

Consider `COC(=O)C1=C(c2ccc3ccccc3c2)C[C@@H]2CC[C@H]1N2C(=O)NCCO`, for which the inhibition is -0.313%. To `O=C(O)COc1ccccc1/C=C1\C(=O)NC(=O)N(CCC2=CCCCC2)C1=O` belongs 9.11%.
